Compound activity: PubChem BioAssay, several laboratories
Sampled rows, rich in hits. Any-hit rate of the full collection: about 4.2%.
esBAF inh = blocks esBAF chromatin remodeling in mouse ES cells. Bmi1-luciferase knock-in reporter, 24 h; 100% = twice the neutral-well signal. reporter increase, % at 12.5 µM. 2% of 350,000 active; in the data active = activation above about 40%; inconclusive = no clear call, values can overlap the other calls;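 also: 0% = median of the plate's neutral control wells and 100% = double that signal; a rise in the Bmi1 reporter signal indicates esBAF inhibition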
AHR activator = activates the human aryl hydrocarbon receptor; activation, % at 5 µM; P35869; AHR-responsive luciferase reporter cells, luminescence; 2.5% of 320,000 active; in the data active = activation above about 47%;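 also: 0% = vehicle wells and 100% = reference agonist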
Target sequence (P35869 whole entry, looked up): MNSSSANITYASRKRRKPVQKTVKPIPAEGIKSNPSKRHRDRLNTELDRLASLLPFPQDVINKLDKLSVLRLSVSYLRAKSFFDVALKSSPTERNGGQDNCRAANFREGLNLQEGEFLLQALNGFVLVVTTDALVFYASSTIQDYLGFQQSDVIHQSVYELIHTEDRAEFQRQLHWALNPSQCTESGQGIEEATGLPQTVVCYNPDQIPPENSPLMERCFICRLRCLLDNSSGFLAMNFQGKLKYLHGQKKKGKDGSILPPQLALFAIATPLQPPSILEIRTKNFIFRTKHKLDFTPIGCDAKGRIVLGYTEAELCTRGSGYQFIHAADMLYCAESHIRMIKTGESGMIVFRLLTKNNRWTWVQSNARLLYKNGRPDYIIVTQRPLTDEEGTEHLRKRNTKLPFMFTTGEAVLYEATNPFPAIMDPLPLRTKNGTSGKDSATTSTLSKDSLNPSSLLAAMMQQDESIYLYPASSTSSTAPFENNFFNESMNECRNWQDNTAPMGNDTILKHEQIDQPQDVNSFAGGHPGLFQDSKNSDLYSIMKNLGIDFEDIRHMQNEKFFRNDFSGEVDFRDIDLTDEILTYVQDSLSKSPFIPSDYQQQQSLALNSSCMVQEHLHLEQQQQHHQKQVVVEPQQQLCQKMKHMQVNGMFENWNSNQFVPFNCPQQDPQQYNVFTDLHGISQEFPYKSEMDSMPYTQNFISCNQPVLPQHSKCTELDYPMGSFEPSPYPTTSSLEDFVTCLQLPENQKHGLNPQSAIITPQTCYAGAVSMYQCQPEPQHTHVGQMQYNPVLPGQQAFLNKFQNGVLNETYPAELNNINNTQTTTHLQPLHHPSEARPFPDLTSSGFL
MITF act = activators of MITF-driven TRPM1 promoter activity in SK-MEL-5 cells; 0.75% of 300,000 active; SK-MEL-5 TRPM1-promoter luciferase, 24 h; % of positive control, neutral wells = 0; activation, % at 12.5 µM;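 active = mean activation of at least 80% with every replicate also reaching 80%; inconclusive = mean reaches 80% but some replicate falls short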;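 also: 0% = neutral control wells and 100% = parthenolide positive control wells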
Wnt bcat act = Wnt/beta-catenin pathway activation | 1.2% of 300,000 active | activation, % at 9.35 µM | Wnt/beta-catenin reporter cell assay, activator, plate reader; in the data active = activation above about 30%, passing the limit was not always enough; inconclusive = no clear call, values can overlap the other calls;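 also: 0% = neutral control wells and 100% = positive control wells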
FXN GAA850 act = activators of GAA850 frataxin (FXN) promoter; HEK293 lucGAA850 FXN promoter luciferase reporter, 24 h; percent of 10 µM SAHA response; activation, % at 6 µM; 0.56% of 360,000 active; AID 540364;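 active = activation above the average of all compounds screened plus 3 SD, cutoff fixed separately per campaign, cut at about 7.5% in these data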;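 also: 0% = DMSO wells and 100% = 10 µM SAHA wells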
The depositor's hits bear a star; ? = inconclusive; . = no result shown.

SMILES | esBAF inh | AHR activator | MITF act | Wnt bcat act | FXN GAA850 act
Cc1ccc(C(=O)O/N=C(\N)Cc2cccs2)c(Cl)c1 | . | -10 | 117* | . | -1
COc1cc(CC(=O)OCC(=O)c2c[nH]c3ccccc23)cc(OC)c1OC | -7 | 26 | -18 | 0 | -1
COc1ccc(NC(=O)N(C)C[C@@H]2Oc3c(NC(=O)Nc4ccc(F)cc4)cccc3C(=O)N([C@@H](C)CO)C[C@H]2C)cc1 | -4 | . | . | . | .
O=C(Nc1sc2c(c1C(=O)O)CCC2)c1cccc(Cl)c1 | . | 15 | 4 | 4 | 1
Cc1ccc(NC(=O)CCC(=O)c2cccs2)cc1 | 6 | 0 | . | 41* | 0
CCCCOc1ccccc1NC(=O)c1ccco1 | . | -2 | -1 | . | 3
COc1ccc(S(=O)(=O)Nc2ccc3c(c2)[C@@H]2C[C@@H](CC(=O)NCC4CC4)O[C@H](CO)[C@@H]2O3)cc1 | 5 | . | . | . | .
COc1ccccc1NC(=S)N1CCC(c2nc3cc(C)c(C)cc3[nH]2)CC1 | 9 | 52* | -4 | -3 | 3
C[C@H](CO)N1C[C@H](C)[C@H](CN(C)S(=O)(=O)c2cccs2)Oc2ccc(NC(=O)Cc3cn(C)c4ccccc34)cc2CC1=O | 5 | . | . | . | .
CN1/C(=C\C(=O)c2cccs2)Sc2ccccc21 | -3 | 77* | -3 | -5 | -1
O=C(CNC(=O)c1cccs1)N/N=C/c1ccccc1[N+](=O)[O-] | 60* | 3 | 75 | 9 | 4
CN(C)c1ccc(-c2csc(C(O)c3ccc(F)c(F)c3)n2)cc1 (stereo not drawn) | 45* | . | . | 3 | 2
Cc1nc(NC(=O)CC(C)C)sc1-c1csc(Nc2ccc(Cl)cc2Cl)n1 | -1 | 61* | 9 | -5 | 2
COc1ccc(S(=O)(=O)N(C)C[C@H]2OCCCC[C@@H](C)Oc3ccc(NS(=O)(=O)c4c(C)noc4C)cc3C(=O)N([C@@H](C)CO)C[C@H]2C)cc1 | 0 | . | . | . | .
Nc1c(OS(=O)(=O)c2ccccc2)cccc1OS(=O)(=O)c1ccccc1 | . | . | . | 60* | 4
O=C1[C@H]2[C@@H](c3ccc(F)cc3)N3C(=O)N(c4cccc(Br)c4)C(=O)[C@@]3(Cc3ccccc3)[C@H]2C(=O)N1C1CCCCC1 | 4 | 3 | 2 | -11 | 6
COc1ccc(NC(=O)CCc2ccccc2)cc1NC(=O)c1ccco1 | 0 | 21 | -14 | . | -1
COCCCN1C(=O)c2ccc(C(=O)Nc3ccccc3OC)cc2C1=O | 4 | 67* | -1 | . | -1
c1nc(C2CCCCC2)cc2cc3c(cc12)OCO3 | 51* | 6 | 65 | 5 | 3
O=c1c2ccccc2nnn1CSc1nnc2ccccn12 | 47* | 7 | . | 53* | 4
COc1cc2ccccc2cc1C(=O)Nc1ccc(O)cc1 | ? | 41 | . | 53* | 7
COc1ccccc1-c1cn(CC[C@H]2CC[C@@H](NC(=O)NC(C)C)[C@H](CO)O2)nn1 | 3 | . | . | . | .
CN1CCCCN2[C@H](CO)[C@H](c3ccc(Br)cc3)[C@@H]2C1 | -3 | . | . | . | .
Cc1sc(NC(=O)c2c(F)cccc2F)nc1-c1ccccc1 | 6 | 65* | . | -2 | 2
Cc1ccc(NC(=O)c2cccc(NC(=O)/C=C/c3ccco3)c2)cc1C | . | 12 | 33 | 11 | 3
SMILES | esBAF inh | AHR activator | MITF act | Wnt bcat act | FXN GAA850 act
C[C@@H]1CCCCO[C@@H](CN(C)S(=O)(=O)c2ccccc2)[C@H](C)CN([C@@H](C)CO)C(=O)c2cc(NC(=O)CCCN(C)C)ccc2O1 | 0 | . | . | . | .
Cc1noc(C)c1S(=O)(=O)N(C)C[C@@H]1Oc2ccc(NS(=O)(=O)c3cn(C)cn3)cc2CC(=O)N([C@@H](C)CO)C[C@H]1C | 3 | . | . | . | .
CCOc1ccc(N2C(=O)c3ccccc3C2O)cc1 (stereo not drawn) | ? | 19 | . | 43* | 1
CCOC(=O)c1sc(NC(=O)Nc2ccccc2)cc1C | . | -6 | 105* | ? | 3
CC(C)(C)c1ccc(/C=C/C(=O)N2CCCCC2)cc1 | 47* | . | 101* | 33* | 7
C/C(N)=C(/C#N)C(=O)CSc1nnc(Nc2cccc(C)c2)s1 | 60* | 9 | 73 | -5 | 2
COC(=O)C(=Cc1ccc(OCc2ccc([N+](=O)[O-])cc2)c(OC)c1)C(=O)OC | 74* | 2 | -31 | . | 2
O=C(/C=C/c1ccccc1Cl)NCc1ccccc1 | 53* | 16 | 39 | -5 | -1
Cc1csc(NC(=O)c2ccc3nc[nH]c3c2)n1 | -11 | 33 | 19 | 36* | 0
S=c1[nH]nc(-c2ccccc2)n1/N=C/c1cccs1 | 0 | 37 | -3 | . | 0
CCCNC(=O)C[C@@H]1C[C@@H]2c3cc(NS(=O)(=O)c4ccccc4)ccc3O[C@@H]2[C@H](CO)O1 | 14 | . | . | . | .
CCC(=O)Nc1ccc2c(c1)OC[C@@H](C)N(C(=O)C1CC1)C[C@H](C)[C@@H](OC)CN(C)C2=O | -5 | . | . | . | .
Cn1cccc1C(=O)NCC1CCCCC1 | . | 8 | 18 | 1 | 3
O=C(CCl)c1cc2c3c(c1)CC(=O)N3CCC2 | 5 | 1 | -43 | 2 | 8.6*
CCOc1ccc(N2C(=O)c3ccccc3C2=O)cc1 | 43* | -9 | 7 | . | 3
COc1ccc(S(=O)(=O)N(C)C[C@H]2Oc3ccc(N(C)C)cc3CC(=O)N([C@@H](C)CO)C[C@@H]2C)cc1 | -6 | . | . | . | .
CO[C@@H]1CN(C)C(=O)c2ccc(NC(C)=O)cc2OC[C@H](C)N(C(=O)C2CCOCC2)C[C@@H]1C | -1 | . | . | . | .
COc1ccccc1/C=C/C(=O)c1ccc(NC(C)=O)cc1 | . | 12 | 4 | 29 | 0
CC(C)CC#Cc1ccc2c(c1)O[C@@H](CN(C)C(=O)c1ccccn1)[C@@H](C)CN([C@@H](C)CO)S2(=O)=O | -1 | . | . | . | .
Brc1ccccc1-c1nnc(CSc2nncn2-c2ccccc2)o1 | 28 | 5 | 1 | 35* | 4
COc1ccc2sc(-c3ccccc3OC)c(C#Cc3cncn3C)c2c1 | 6 | 48* | 12 | 0 | -3
Cc1cccc(-n2c(O)cnc2Nc2nc(C)cc(C)n2)c1 | . | 65* | -1 | -1 | 0
Cc1sc2nc3ccc(N4CCCC4)nn3c(=O)c2c1C | 52* | 1 | 31 | 5 | 1
COc1ccc(C)cc1NC(=O)c1cc2ccccc2o1 | 8 | 11 | 7 | . | 5
Cc1ccc2oc(C(=O)N(C)Cc3ccon3)c(C)c2c1 | 52* | 8 | 112* | 44* | 5
SMILES | esBAF inh | AHR activator | MITF act | Wnt bcat act | FXN GAA850 act
O=[N+]([O-])c1ccc(O)c(/C=N/n2cnc3ccccc32)c1 | 1 | 56* | -5 | 3 | -3
O=C(Nc1ccnc(-c2ccncc2)n1)c1ccccc1Cl | . | 31 | . | -1 | 0
Cn1c(SCc2ccccc2Cl)nnc1-c1cnccn1 | 68* | -1 | 80 | . | 4
C[C@@H]1CN([C@@H](C)CO)C(=O)c2cc(C#CC3CC3)cnc2O[C@H]1CN(C)S(=O)(=O)c1cccc(F)c1 | 12 | . | . | . | .
CCOc1ccc(NC(=O)c2ccc(NC(=O)c3ccccc3Br)cc2)cc1 | -9 | . | 18 | -8 | -1
c1ccc2c(c1)oc1c(NCCCN3CCOCC3)ncnc12 | 18 | 6 | 2 | . | 0
